Where two headings read alike, the source gives them in different places. Screen size: about 13,000 compounds; about 3,200 (25%) showed an effect of 50% or more. The list shows a part of the results. Peptide text beside a SMILES is read from it. * marks the point of attachment. Octanoyl = CCCCCCCC(=O)*
Test system: P. falciparum stage V gametocytes
Set-up: BacTiter-Glo ATP luminescence viability of purified stage V gametocytes in 384-well plates, per cent inhibition versus DMSO
Conditions: 48 h, 5 µM, inhibitor

| SMILES | % Inhibition [%] | % Inhibition (% Inhibition) [%] |
| --- | --- | --- |
| CCC(CC(NCCCCNC(=O)c1ccc(NC(=O)c2ccc(Cl)cc2)cc1)c1ccccc1)c1ccccc1OC (stereo not shown) [TCMDC-138579] |  | 48.18 |
| OC(CNC12CC3CC(CC(C3)C1)C2)c1cccc(C(F)(F)F)c1 (stereo not drawn) [TCMDC-131509] | -56.01 |  |
| Cc1[nH]c2ccccc2c1C1CCN(CC2CCC(NC(=O)/C=C/c3ccc(Cl)c(Cl)c3)CC2)CC1 (stereo not shown) [TCMDC-139482] | -16.12 |  |
| CC(C)NCc1ccc(-c2ccc(CN3CCCC(c4ccccc4)C3)cc2)c(C(=O)NC2Cc3ccccc3C2)c1 (stereo not shown) [TCMDC-134700] | 9.317 |  |
| Cc1cc(NC(=O)Nc2ccc(C#N)cc2)c2ccccc2n1 [TCMDC-138956] | 16.86 |  |
| COc1cc2c(cc1C=CC(=O)N1CCN(Cc3nc4sc(C)c(C)c4c(=O)[nH]3)CC1)OC(C)C2 (stereo not shown) [TCMDC-132412] | -4.453 |  |
| CCn1ccc2c(N3CCCCS3(=O)=O)cc(C(=O)N[C@@H](Cc3ccccc3)[C@H](O)CNC3CCCCC3)cc21 [TCMDC-135314] | 53.3 |  |
| O=C(N[C@@H](CC1CCCCC1)C(=O)NCCN1CCCC1)c1ccc(O)c(-c2cccc(C(F)(F)F)c2)c1 [TCMDC-140811] | 39 |  |
| O=C(/C=C/c1ccc(Cl)c(Cl)c1)NCCCCCN1CCCN(C(=O)Nc2cccc(F)c2)CC1 [TCMDC-135745] | -38.92 |  |
| CC(C)(CNC(=O)/C=C/c1ccc(Cl)c(Cl)c1)CNc1cc(=O)c2ccccc2[nH]1 [TCMDC-139404] | -42.09 |  |
| CCOc1ccc(Cc2c(C)nc3nc(N)nc(N)c3c2C)cc1 [TCMDC-137655] | 8.912 |  |
| Fc1cccc(COc2ccc(Nc3ncnc4sc(C#CCNC5CCCC5)cc34)cc2Cl)c1 [TCMDC-138786] | -17.57 |  |
| O=C(/C=C/c1c(Cl)cccc1Cl)NC1CCC(CN2C3CCC2CC(c2c[nH]c4ccccc24)C3)CC1 (stereo not shown) [TCMDC-140103] | 74.61 |  |
| CC(Cc1ccc(SCCSc2ccccc2)cc1)NCC(O)c1cccc(Cl)c1 (stereo not shown) [TCMDC-131515] | 37.98 |  |
| COc1cccc(NC(=O)Cn2c(C)c(C(=O)C(F)(F)F)c3ccccc32)c1 [TCMDC-123800] | 60.17 |  |
| COc1ccc(CNCc2ccc(F)cc2)cc1-c1ccc(S(=O)(=O)NCCN2CCCC2)c(C)c1 [TCMDC-132224] | 105.7 |  |
| CN(C)CCC1CCN(CCS(=O)(=O)c2cccc(Nc3ccc(-c4ccsc4)cn3)c2)CC1 [TCMDC-134377] | 15.01 |  |
| Cc1cccc2nc(-c3ccc(-c4cccc(CN5CCCC(N)C5)c4)s3)[nH]c12.O=C(O)C(F)(F)F (stereo not shown) [TCMDC-133874] | 63.62 |  |
| COCCN(C)CCCOc1cc2c(cc1OC)ncn2-c1cc(OCc2ccccc2C(F)(F)F)c(C(N)=O)s1 [TCMDC-135214] | 33.23 |  |
| O=C(/C=C/c1ccc(Cl)c(Cl)c1)NCCCCCCN1CCN(C(=O)Nc2cc(Cl)nc(Cl)c2)CC1 [TCMDC-135891] | -18.09 |  |
| Nc1nc(N)c2c(ccc3[nH]c(-c4ccccc4Cl)nc32)n1 [TCMDC-137840] | 117.2 |  |
| O=C(CSc1nc(-c2ccccc2Cl)ns1)Nc1ccc2c(c1)OCO2 [TCMDC-124546] | 53.36 |  |
| Cc1nc(-c2ccc(-c3ccc(NC(=O)c4coc5ccc(N6CC(C)NC(C)C6)cc45)cc3)c(C)c2)no1 (stereo not drawn) [TCMDC-141309] | -4.933 |  |

| SMILES | % Inhibition [%] | % Inhibition (% Inhibition) [%] |
| --- | --- | --- |
| Cc1cccc2nc(-c3cccc(-c4cccc(CNCc5cccc(N)c5)c4)c3)[nH]c12.O=C(O)C(F)(F)F [TCMDC-132928] | 56.62 |  |
| COc1ccc(CN(C2CC2)C(C)C(=O)c2[nH]c(C)c(C(C)=O)c2C)cc1 (stereo not shown) [TCMDC-125037] | 53.61 |  |
| CC(C)c1cn2c3c(cc(C(=O)N[C@@H](Cc4ccccc4)[C@H](O)CNC4CCOCC4)cc13)N(C)S(=O)(=O)CC2 [TCMDC-135535] | 2.441 |  |
| Cc1cc2nc(-c3cccc(C(=O)NC4CCN(Cc5ccccc5)CC4)c3)[nH]c2cc1C [TCMDC-140424] | 75.94 |  |
| O=C(Nc1ccccc1Cc1ccccc1)c1ccccc1C(F)(F)F [TCMDC-123550] | 54.56 |  |
| O=S(=O)(Nc1cccc(CCN2CCC(N3CCCCC3)CC2)c1)c1ccc(-c2ccccc2)cc1 [TCMDC-134071] | 47.75 |  |
| Cc1cccc(C(=O)Nc2ccnc(N3CCC(N(C)Cc4ccc(C#N)cc4)CC3)c2)c1 [TCMDC-134977] | 5.364 |  |
| CCN1CCc2nc3ccccc3c(C(=O)Nc3ccc(C#N)cc3)c2C1 [TCMDC-124513] | 54.17 |  |
| CCNc1cc(C(=O)N[C@@H](Cc2ccoc2)[C@H](O)CNC(C)CCCC(C)C)cc(N2CCCCS2(=O)=O)c1 (stereo partly shown) [TCMDC-135411] | 37.57 |  |
| OC[C@H](Nc1nc(C(Oc2ccccc2)c2ccccc2)nc2[nH]ncc12)c1ccccc1 (stereo partly shown) [TCMDC-136552] | 43.31 |  |
| CC(=O)Nc1ccc(CN(Cc2ccc(OC(C)(C)C)cc2)Cc2ccc3c(c2)OCCO3)cc1 [TCMDC-136616] | -22.37 |  |
| COc1c(C2CCN(CCCCNC(=O)c3ccc(NC(=O)c4ccc(C#N)cc4)cc3)CC2)ccc2c1CCCC2 [TCMDC-138664] | 116.8 |  |
| COc1cc(NC(=O)c2c(-c3c(F)cccc3Cl)noc2C)c(OC)cc1Cl [TCMDC-123635] | 20.08 |  |
| Fc1cc(Cl)ccc1Nc1ccnc2cc(-c3ccc(CNCCN4CCOCC4)o3)ccc12 [TCMDC-138397] | -18.32 |  |
| COc1ccc(C=CC(=O)N2CCC(CN3CCC(c4c[nH]c5ccccc45)CC3)CC2)cc1OC [TCMDC-139944] | -13.45 |  |
| CCC(C)CN1CCN(c2cc(NC(=O)c3cccs3)ccn2)C(C)C1 (stereo not shown) [TCMDC-134995] | 14.25 |  |
| Cc1cc(O)cc2c(C3CCN(CC4CCN(C(=O)/C=C/c5ccc(Cl)c(Cl)c5)CC4)CC3)c[nH]c12 [TCMDC-140065] | -70.17 |  |
| Cc1noc(-c2ccc(O)cc2O)c1-c1ccc2c(c1)OCCCO2 [TCMDC-124197] | 16 |  |
| CCCC(C)Nc1nc(C)cc(NCCC(=O)Nc2ccccc2)n1 (stereo not shown) [TCMDC-134763] | 23.15 |  |
| COc1ccc2nccc([C@@H](O)CN3CCC(NC(=O)C(c4cc5ccccc5o4)N4CCN(c5ccccc5)CC4)CC3)c2c1 (stereo partly shown) [TCMDC-140989] | 28.59 |  |
| O=C(/C=C/c1ccc(C(F)(F)F)cc1)N1CCC(CCN2CCC(c3c[nH]c4ccccc34)CC2)CC1 [TCMDC-139761] | 107.6 |  |
| Nc1ncc(-c2cn[nH]c2)cc1-c1nc2ccc(Cl)cc2[nH]1 [TCMDC-133560] | -7.229 |  |
| c1cc(CNCc2ccc3c(c2)OCO3)cc(-c2cccc(CNc3ccc4ncccc4c3)c2)c1 [TCMDC-140721] | -2.829 |  |

| SMILES | % Inhibition [%] | % Inhibition (% Inhibition) [%] |
| --- | --- | --- |
| CCn1c(SCc2ccc(F)cc2)nc2sc3c(c2c1=O)CCN(C)C3 [TCMDC-124551] | 44.44 |  |
| Cc1cccc2nc(-c3ccc(-c4cccc(C(=O)NCCc5cn(C)cn5)c4)s3)[nH]c12 [TCMDC-132498] | -19.19 |  |
| CC(C)(C)c1ccc2nc(-c3ccc(C(=O)NCCCc4ccccc4)cc3)[nH]c2c1 [TCMDC-140453] | 68.75 |  |
| N#Cc1cccc(C(=O)N2CCOC(CCN3CCC(c4ccccc4)CC3)(c3ccc(Cl)c(Cl)c3)C2)c1 (stereo not drawn) [TCMDC-135335] | 20.78 |  |
| COc1cccc(NC(=O)NC2CCN(c3ccnc(Nc4cc(OC)c(OC)c(OC)c4)n3)C2)c1 (stereo not shown) [TCMDC-133627] | -76.2 |  |
| CCCCCc1cnc2nc(N)nc(N)c2c1C [TCMDC-137717] | 7.113 |  |
| Cc1cc(F)ccc1-c1nc(Nc2ccncc2)c2ccn(C)c2n1 [TCMDC-141231] | -13.59 |  |
| CCCCCCCC(=O)N[C@@H](Cc1ccccc1)C(=O)N[C@H](C(=O)O)C(C)C [TCMDC-139536] (Octanoyl-Phe-Val-OH) | 1.099 |  |
| Cc1[nH]c(C)c(-c2ccc(CCc3cccc(C(F)(F)F)c3)nc2)c(=O)c1Cl [TCMDC-136014] | 76.88 |  |
| COc1ccc2c(c1C1CCN(CCCCNC(=O)c3ccc(-c4ccc(Cl)cn4)cc3)CC1)CCCC2 [TCMDC-138576] | -10.77 |  |
| COc1ccc(S(=O)(=O)N2CCC(NS(=O)(=O)c3ccc(F)cc3)CC2)cc1 [TCMDC-123512] | 11.24 |  |
| OC(Cn1ccnc1)(c1ccc(Cl)cc1Cl)C1CCCCC1 (stereo not shown) [TCMDC-132084] | -1.887 |  |
| O=C(Nc1ccc2c(c1)CCN(C1CCC1)CC2)c1ccc(-n2ccnc2)cn1 [TCMDC-135973] | 3.666 |  |
| O=C(NC1CCN(CCC(NC(=O)c2ccccc2)c2ccc(Cl)c(Cl)c2)CC1)c1ccc(Cl)cc1 (stereo not shown) [TCMDC-141712] | -1.186 |  |
| CCc1c(CCNCCCCCCNCCc2ccc([N+](=O)[O-])cc2)ccc(O)c1O [TCMDC-132067] | 69.46 |  |
| CC(C)(C)OC(=O)NCCc1cccc(-c2c[nH]c3ncc(-c4cccc(NS(C)(=O)=O)c4)cc23)c1 [TCMDC-136294] | 27.56 |  |
| N=C(N)NCCCCN(Cc1ccccc1)c1ccccc1 [TCMDC-131834] | 24.97 |  |
| CC(C)CCNC(=N)Nc1ccc(OCCCCCOc2ccc(NC(=N)NCCC(C)C)cc2)cc1 [TCMDC-137614] | 113.6 |  |
| O=C(N[C@H]1CCN(Cc2ccc(OCCCN3CCCCC3)cc2)C1)c1cc(Cl)cc(Cl)c1 [TCMDC-141774] | 21.94 |  |
| O=C(Nc1ccnc2ccccc12)NC1CCN(Cc2ccccc2)CC1 [TCMDC-139643] | -13.5 |  |
| CN1CC=C(c2c[nH]c3ccc(OC(=O)c4ccccc4)cc23)C1 [TCMDC-139100] | -51.1 |  |

Source: PMC4552634, “A New Set of Chemical Starting Points with Plasmodium falciparum Transmission-Blocking Potential for Antimalarial Drug Discovery” (PLoS ONE, 2015)
